Reference: PubChem BioAssay AID1159580 (chemical genetic matrix, 2015)
In all, about 5,500 compounds went through this assay and about 2,000 (36%) were called active. Not shown: some 18% with an inconclusive outcome. Rule as the data show it: active = normalized growth mostly below about 0.91 (no sharp cut-off); inconclusive = no clear call, values can overlap the other calls; inactive = mostly above about 0.92. Some of the results follow.

Test: chemical genetic growth profiling, strain panel (AID 1159580);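 also: tested at 20 µM; growth read once vehicle control cultures reached saturation at 30 °C; 1 = growth at the plate median or of vehicle wells; lower values mean less growth of the strain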
Conditions: growth OD

Measured: normalized growth

C=C1[C@H]2CC[C@@]3(C)[C@H](c4ccoc4)OC(=O)C[C@]13O[C@H]1C[C@H](O)C(C)(C)[C@H](CC(=O)OC)[C@]12C
inactive: S. cerevisiae deletion strains, locus YJR066W, strain TOR1, hits give low values 0.936 | S. cerevisiae deletion strains, locus YJR075W, strain HOC1, hits give low values 0.994 | S. cerevisiae deletion strains, locus YKL009W, strain mrt4, hits give low values 0.997 | S. cerevisiae deletion strains, locus YKL068W, hits give low values 1.02 | S. cerevisiae deletion strains, locus YKL085W, strain MDH1 (second series), hits give low values 1 | S. cerevisiae deletion strains, locus YKL085W, strain MDH1, hits give low values 1 | S. cerevisiae deletion strains, locus YKL160W, strain elf1, hits give low values 0.998 | S. cerevisiae deletion strains, locus YKR001C, strain vps1, hits give low values 1.01 | S. cerevisiae deletion strains, locus YKR026C, strain gcn3, hits give low values 1.02 | S. cerevisiae deletion strains, locus YKR091W, strain srl3, hits give low values 1.02 | S. cerevisiae deletion strains, locus YLL001W, strain dnm1, hits give low values 1.01 | S. cerevisiae deletion strains, locus YLL026W, hits give low values 1.01 | S. cerevisiae deletion strains, locus YLL041C, strain sdh2, hits give low values 1.01 | S. cerevisiae deletion strains, locus YLR027C, strain aat2, hits give low values 1.01 | S. cerevisiae deletion strains, locus YLR039C, strain RIC1, hits give low values 0.969 | S. cerevisiae deletion strains, locus YLR058C, strain SHM2, hits give low values 1.01 | S. cerevisiae deletion strains, locus YLR102C, strain apc9, hits give low values 1.01 | S. cerevisiae deletion strains, locus YLR113W, strain HOG1, hits give low values 1.04 | S. cerevisiae deletion strains, locus YLR221C, strain rsa3, hits give low values 1.03 | S. cerevisiae deletion strains, locus YLR258W, strain gsy2, hits give low values 1 | S. cerevisiae deletion strains, locus YLR262C, strain YPT6 (second series), hits give low values 0.994 | S. cerevisiae deletion strains, locus YLR262C, strain YPT6, hits give low values 0.938 | S. cerevisiae deletion strains, locus YLR268W, strain sec22, hits give low values 1.01 | S. cerevisiae deletion strains, locus YLR320W, strain mms22, hits give low values 1.03 | S. cerevisiae deletion strains, locus YLR342W, strain FKS1, hits give low values 1.02 | S. cerevisiae deletion strains, locus YLR357W, strain rsc2, hits give low values 1.03 | S. cerevisiae deletion strains, locus YLR370C, strain arc18, hits give low values 1 | S. cerevisiae deletion strains, locus YLR371W, strain rom2, hits give low values 1.02 | S. cerevisiae deletion strains, locus YLR384C, strain iki3, hits give low values 1.01 | S. cerevisiae deletion strains, locus YLR418C, strain cdc73, hits give low values 0.997 | S. cerevisiae deletion strains, locus YML016C, strain PPZ1, hits give low values 1 | S. cerevisiae deletion strains, locus YML032C, strain rad52, hits give low values 1.01 | S. cerevisiae deletion strains, locus YML120C, strain ndi1, hits give low values 0.998 | S. cerevisiae deletion strains, locus YML124C, strain tub3, hits give low values 1.02 | S. cerevisiae deletion strains, locus YMR058W, strain fet3, hits give low values 1.05 | S. cerevisiae deletion strains, locus YMR078C, strain ctf18, hits give low values 1.02 | S. cerevisiae deletion strains, locus YMR125W, strain sto1, hits give low values 1 | S. cerevisiae deletion strains, locus YMR129W, hits give low values 1.01 | S. cerevisiae deletion strains, locus YMR205C, strain PFK2, hits give low values 1.01 | S. cerevisiae deletion strains, locus YMR223W, strain ubp8, hits give low values 1.01 | S. cerevisiae deletion strains, locus YMR231W, strain pep5, hits give low values 1.01 | S. cerevisiae deletion strains, locus YMR263W, strain SAP30, hits give low values 1.01 | S. cerevisiae deletion strains, locus YMR307W, strain GAS1, hits give low values 1.03 | S. cerevisiae deletion strains, locus YNL067W, strain RPL9B, hits give low values 1 | S. cerevisiae deletion strains, locus YNL071W, strain lat1, hits give low values 1.01 | S. cerevisiae deletion strains, locus YNL153C, strain GIM3, hits give low values 1.01 | S. cerevisiae deletion strains, locus YNL183C, strain NPR1, hits give low values 0.943 | S. cerevisiae deletion strains, locus YNL209W, strain ssb2, hits give low values 1.04 | S. cerevisiae deletion strains, locus YNL233W, strain BNI4, hits give low values 0.988 | S. cerevisiae deletion strains, locus YNL248C, strain rpa49, hits give low values 1.05 | S. cerevisiae deletion strains, locus YNL250W, strain rad50, hits give low values 1.01 | S. cerevisiae deletion strains, locus YNL271C, strain bni1, hits give low values 0.995 | S. cerevisiae deletion strains, locus YNL298W, strain CLA4, hits give low values 1.02 | S. cerevisiae deletion strains, locus YNL307C, strain MCK1, hits give low values 1.02 | S. cerevisiae deletion strains, locus YNL322C, strain KRE1 (second series), hits give low values 1.02 | S. cerevisiae deletion strains, locus YNL322C, strain KRE1, hits give low values 1 | S. cerevisiae deletion strains, locus YNR049C, strain mso1, hits give low values 1.02 | S. cerevisiae deletion strains, locus YNR052C, strain pop2, hits give low values 1.02 | S. cerevisiae deletion strains, locus YOL006C, strain TOP1, hits give low values 1 | S. cerevisiae deletion strains, locus YOL012C, strain htz1 0.768 | S. cerevisiae deletion strains, locus YOL147C, strain pex11, hits give low values 1.02 | S. cerevisiae deletion strains, locus YOR001W, strain rrp6, hits give low values 1.03 | S. cerevisiae deletion strains, locus YOR061W, strain CKA2, hits give low values 1 | S. cerevisiae deletion strains, locus YOR069W, strain VPS5, hits give low values 1 | S. cerevisiae deletion strains, locus YOR070C, strain gyp1, hits give low values 1.03 | S. cerevisiae deletion strains, locus YOR080W, strain dia2, hits give low values 1.02 | S. cerevisiae deletion strains, locus YOR083W, strain WHI5, hits give low values 0.999 | S. cerevisiae deletion strains, locus YOR106W, strain vam3, hits give low values 0.998 | S. cerevisiae deletion strains, locus YOR136W, strain idh2, hits give low values 1.02 | S. cerevisiae deletion strains, locus YOR144C, strain elg1, hits give low values 1.02 | S. cerevisiae deletion strains, locus YOR184W, strain ser1, hits give low values 1.02 | S. cerevisiae deletion strains, locus YOR231W, strain MKK1, hits give low values 0.985 | S. cerevisiae deletion strains, locus YOR265W, strain rbl2, hits give low values 1 | S. cerevisiae deletion strains, locus YOR270C, strain vph1, hits give low values 1.01 | S. cerevisiae deletion strains, locus YOR290C, strain snf2, hits give low values 0.974 | S. cerevisiae deletion strains, locus YOR316C, strain cot1, hits give low values 1.02 | S. cerevisiae deletion strains, locus YPL051W, strain arl3, hits give low values 1.02 | S. cerevisiae deletion strains, locus YPL078C, strain atp4, hits give low values 0.985 | S. cerevisiae deletion strains, locus YPL106C, strain sse1, hits give low values 1 | S. cerevisiae deletion strains, locus YPL240C, strain hsp82, hits give low values 1.01 | S. cerevisiae deletion strains, locus YPL256C, strain CLN2, hits give low values 0.981 | S. cerevisiae deletion strains, locus YPR119W, strain clb2, hits give low values 1.01 | S. cerevisiae deletion strains, locus YPR141C, strain kar3, hits give low values 1.02 | S. cerevisiae deletion strains, locus YPR163C, strain tif3, hits give low values 1.01 | S. cerevisiae deletion strains, locus YPR167C, strain met16, hits give low values 1.02 | S. cerevisiae deletion strains, strain wtn01, hits give low values 1.01 | S. cerevisiae strains, strain wild type, hits give low values 1.01
